Results from PubChem BioAssay AID598 (SRMLSC, 2007).
Among all 85,000 compounds or so, about 5,100 (6%) were called active. This is one part of a sample in which actives are shown more often than they occur. Values without a mark were called inactive.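 Rule for the calls: active = viability at or below 40%; inactive = viability above 40%.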

assay: H69AR cell viability reduction – human, 86K library, primary screen (AID 598); conditions: H69AR lung tumor viability, ATP luminescence, 72 h; at 10 µM; stronger effect = lower value;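 note: multidrug resistant small cell line overexpressing MRP-1 efflux transporter; 100% = mean luminescence of untreated control wells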

| SMILES | viability |
| --- | --- |
| CCOc1cc(-c2cc(-c3ccc(OC)cc3)nc(N)c2C#N)ccc1O | 51% |
| O=C(CSc1nnc(-c2cccs2)n1Cc1ccccc1)N1CCc2ccccc2C1 | 29.9% (active) |
| COC(=O)Nc1c(C)n(C)n(-c2ccccc2)c1=O | 99.9% |
| CCOC(=O)c1ccc(-n2c(C)nc3c(cnn3-c3ccccc3C)c2=O)cc1 | 96.7% |
| COc1cc(-c2nc(-c3ccncc3)no2)cc(OC)c1OC | 88.6% |
| COc1cc(OC)nc(NC(=O)CCl)n1 | 98.7% |
| COc1ccc(C(=O)Nc2ccc(S(=O)(=O)NC(C)C)cc2)cc1 | 97.9% |
| O=C(CCN1C(=O)c2ccccc2C1=O)Nc1cccc(F)c1 | 98.2% |
| O=C(CSc1nc2cc3c(cc2c(=O)n1CCC1=CCCCC1)OCO3)NCc1ccco1 | 36.1% (active) |
| Cc1ccc(/C=N/NC(=O)C2=NNC(c3ccccc3)(c3ccccc3)C2)c(O)c1 | 40.7% |
| O=C(NCc1ccco1)c1cc(-c2cccnc2)nc2ccc(Cl)cc12 | 68.3% |
| COc1ccc(NC(=O)CSc2nc(NS(=O)(=O)c3ccc(C)cc3)cc(=O)[nH]2)cc1 | 109% |
| COC(=O)c1sccc1-n1cccc1C(=O)C(=O)N1CCCCC1 | 95.1% |
| CCC(=O)Nc1ccc(S(=O)(=O)NCC2CCCO2)cc1 (stereo unspecified) | 90.7% |
| CCOC(=O)C1CCc2nc3ccccc3c(=O)n21 (stereo unspecified) | 96.6% |
| CCCNC(=S)N1CCC(NC(=O)C23CC4CC(CC(C4)C2)C3)CC1 | 101% |
| O=C(NC1CCCCC1)n1c(=O)oc2cc(S(=O)(=O)N3CCCCC3)ccc21 | 60.7% |
| CCn1c(Cc2ccccc2)nnc1SCC(=O)Nc1ccccc1 | 90% |
| COCC(=O)Nc1ccc(Br)cc1 | 101% |
| CCc1ccc(C2C(C#N)=C(N)Oc3n[nH]c(CC(=O)OC)c32)cc1 (stereo unspecified) | 92.7% |
| Cc1c(NC(=O)c2coc(=O)c(Br)c2)c(=O)n(-c2ccccc2)n1C | 2.66% (active) |
| CCNC(=O)c1sccc1-n1cccc1 | 103% |
| Cc1nn(-c2ccccc2)c2sc(C(=O)N(Cc3ccco3)C(C)C(=O)NC(C)(C)C)cc12 (stereo unspecified) | 7.03% (active) |
| CCc1ccc(CNC(=O)C2CC(=O)N(CCc3ccc(C)cc3)C2)cc1 (stereo unspecified) | 99.5% |
| COc1ccc(S(=O)(=O)N/N=C\c2ccc(OC)c(COc3ccc(C)cc3[N+](=O)[O-])c2)cc1 | 29.6% (active) |
| Cc1cc(Br)ccc1NC(=O)C1CCCO1 (stereo unspecified) | 101% |

| SMILES | viability |
| --- | --- |
| Cc1cc(NC(=O)Cn2nc(C(F)(F)F)c3c2CCCC3)no1 | 35.8% (active) |
| COc1cc(OC)cc(-c2cc3nc(C4CCN(C(=O)OC(C)(C)C)CC4)cc(=O)n3[nH]2)c1 | 106% |
| COC(=O)c1ccc(CSc2ccc3nnc(-c4ccccc4)n3n2)o1 | 71.6% |
| Cc1nnc(SCC(=O)NCc2ccccc2)s1 | 96.4% |
| O=C(Nc1ccc2oc(-c3ccc4ccccc4c3)nc2c1)c1cccs1 | 2.65% (active) |
| CCC(C(=O)NC1CCCC1)N(C(=O)c1snc(C(N)=O)c1N)c1ccc2c(c1)OCCO2 (stereo unspecified) | 33.1% (active) |
| CC(C)c1ccc(OCC(O)Cn2cnc3ccccc32)cc1 (stereo unspecified) | 82.6% |
| CCOC(=O)c1sc(NC(=O)CCN2CCOCC2)c(C(=O)OCC)c1C | 45.7% |
| CCC(c1nnnn1Cc1ccco1)N(Cc1cc2cc(OC)ccc2[nH]c1=O)C1CCCCC1 (stereo unspecified) | 76.8% |
| CCc1c(O)nc(SCC(=O)Nc2ccccc2)n(C(C)CC)c1=O (stereo unspecified) | 74.6% |
| CCCN1CC=C2C(C#N)=C(N)C(C#N)(C#N)C(c3cc(OC)ccc3OC)C2C1 (stereo unspecified) | 31.8% (active) |
| COc1ccc(-c2n[nH]c(C)c2-c2ccc(OC)c(OC)c2)c(O)c1 | 14.9% (active) |
| O=C(COC(=O)c1ccc(S(=O)(=O)N2CCc3ccccc3C2)cc1)NC(=O)NCc1ccco1 | 18.3% (active) |
| COc1ccc(C2C(C(C)=O)=C(O)C(=O)N2Cc2cccnc2)cc1 (stereo unspecified) | 99.2% |
| Cn1c(=O)c2c(ncn2CC(COCc2ccccc2Cl)OCc2ccccc2Cl)n(C)c1=O (stereo unspecified) | 77.7% |
| CCCCNS(=O)(=O)c1ccc(S(=O)(=O)n2cnc3ccccc32)cc1 | 88.8% |
| O=C(Nc1ccc2c(c1)OCCO2)C(c1ccc(F)cc1)N1CCCCC1 (stereo unspecified) | 99.9% |
| CCCc1nc(NCc2ccc3c(c2)OCO3)c2nnn(Cc3ccccc3Cl)c2n1 | 24.6% (active) |
| Cc1nc(-c2ccc(NC(=O)c3cccs3)cc2)cs1 | 70.7% |
| CSc1ncccc1C(=O)OCC(=O)N1CCOCC1 | 96% |
| Cc1noc(/C=C/c2ccco2)c1S(=O)(=O)N1CCC(C(=O)N2CCc3ccccc32)CC1 | 81.4% |
| C=C(C)COc1ccc(-c2n[nH]c(C)c2-c2ccccc2)c(O)c1 | 95.5% |
| O=C(CN1CCN(C(=O)c2ccco2)CC1)Nc1ccc2c(c1)OCO2 | 110% |
| CCOC(=O)c1cnc(SCC(=O)Nc2ccccc2C(=O)OC)nc1N | 87.2% |
| Cc1cc(C)n(C(=O)CCNC(=O)c2ccccc2Cl)n1 | 104% |
| Cc1noc(C)c1CSCC(=O)Nc1nc2ccc(Oc3ccccc3)cc2s1 | 76.8% |

| SMILES | viability |
| --- | --- |
| O=C(CSCc1c(F)cccc1Cl)NCC1CCCO1 (stereo unspecified) | 90.5% |
| Clc1cccc(N=C2NN=C(c3ccc4c(c3)OCCO4)CS2)c1 | 1.44% (active) |
| CC(C)c1ccc(NC(=O)NC2CCCCC2)cc1 | 25.6% (active) |
| O=C(Cn1cnc2c(cnn2-c2ccc(F)cc2)c1=O)NCCc1ccccc1 | 99.4% |
| O=C(c1ccccc1Oc1ccccc1)N1CCN(c2ccc(F)cc2)CC1 | 100% |
| CC(=O)CCS(=O)(=O)c1ccc(C)c(C)c1 | 1.25% (active) |
| CN=C1SC(CC(=O)Nc2ccc(C(=O)O)cc2)C(=O)N1C (stereo unspecified) | 97.5% |
| CCCCCCOc1ccc(OC(=O)c2cccnc2)cc1 | 99.5% |
| CC(OC(=O)CN1C(=O)C2CCCCC2C1=O)C(=O)Nc1ncc(Cl)cc1Cl (stereo unspecified) | 101% |
| COc1ccc2c(Cl)c(C(=O)NCc3ccco3)sc2c1 | 91.4% |
| CC(=O)Nc1nonc1-c1nc2ccccc2n1Cc1ccccn1 | 84.4% |
| Cc1ccc(S(=O)(=O)c2c(COC(=O)c3cccc(Cl)c3)c(-c3ccccc3)nn2C)cc1 | 87.9% |
| CCOC(=O)C(=O)Nc1nc(-c2ccccc2)c(CC)s1 | 103% |
| CCCC(NS(=O)(=O)c1ccc(OC)cc1)C(=O)O (stereo unspecified) | 104% |
| COC(=O)c1ccccc1NC(=O)Cc1ccccc1OC | 94.2% |
| CCOC(=O)c1c(C)oc2ccc(OCC(=O)N(CC)CC)cc12 | 38.9% (active) |
| CC1(C)C2CCC13CS(=O)(=O)NC3C2 (stereo unspecified) | 91.1% |
| O=C(Cc1ccccc1)Nc1c(C(=O)N2CCCCCC2)cnn1-c1ccccc1 | 96.5% |
| COc1ccc(-n2nnnc2SCC(=O)Nc2ccccc2)cc1 | 103% |
| Cc1cc(C)c2c(c1)cc(C)c1nnc(SCC(=O)Nc3cc(C)on3)n12 | 16.8% (active) |
| O=C(C(NS(=O)(=O)c1cccc2nsnc12)c1ccccc1)N1CCN(c2ccccc2)CC1 (stereo unspecified) | 52.6% |
| CC(C)C(=O)N1c2ccccc2NC2=C(C(=O)CCC2)C1c1ccc(N(C)C)cc1 (stereo unspecified) | 74.9% |
| Cn1c(=O)c2c(ncn2CC(=O)N2CCN(c3ccccc3)CC2)n(C)c1=O | 105% |
| Cc1ccc(NC(=O)Nc2ccc3oc(C)nc3c2)cc1 | 74.5% |
| CCc1cccc(C)c1N(C(=O)Cn1c(CO)nc2ccccc21)C(C)COC (stereo unspecified) | 71% |
| COc1ccc(C)cc1S(=O)(=O)NCCc1ccccc1 | 96% |

| SMILES | viability |
| --- | --- |
| CCn1c(C)nc2cc(C(=O)NNS(=O)(=O)c3ccc(C)cc3C)ccc21 | 95.5% |
| CC1(C)COC(c2cccn2Cc2ccccc2Cl)=N1 | 104% |
| COc1ccc(OC)c(C(=O)c2ccc(C(=O)O)cc2)c1 | 99.1% |
| O=C(CN1CCCCC1)N1c2ccccc2Sc2ccc(C(F)(F)F)cc21 | 86.8% |
| CC(C)n1c(C(O)c2ccccc2)nc2ccccc21 (stereo unspecified) | 104% |
| CCn1nc(C)c(NC(=O)/C=C/c2ccc(OC)c(COc3ccc(Br)cc3)c2)c1C | 28.8% (active) |
| COc1cc(C2CC(=O)c3cnc(NC(C)=O)nc3C2)cc(OC)c1OC (stereo unspecified) | 74% |
| O=S1(=O)C=C(SCCN2CCCC2)c2ccccc21 | 74.3% |
| COC(=O)c1ccccc1Sc1c(/C=N/OCc2ccc(Cl)cc2)c(C(F)(F)F)nn1C | 79.2% |
| COc1ccccc1N1CCN(C(=O)c2cn(-c3ccccc3)nc2-c2cccnc2)CC1 | 21.9% (active) |
| CC(=NCc1ccco1)c1c(C(F)(F)F)[nH]n(-c2nc3ccccc3s2)c1=O | 63.2% |
| CC(C)(C)c1ccc(C(=O)NCCC(=O)NCc2ccco2)cc1 | 87.7% |
| Cc1cc2nc(SCCN3CCOCC3)[nH]c2cc1C | 109% |
| CCNCCC(=O)N1c2ccccc2Sc2ccc(NC(=O)OCC)cc21 | 78.6% |
| Cc1ccc(NC(=S)NC(NC(=O)Cc2cccc3ccccc23)C(Cl)(Cl)Cl)cc1 (stereo unspecified) | 0.99% (active) |
| CCOc1ccc(CN(Cc2ccco2)S(=O)(=O)c2ccc(-n3cnnn3)c(OC)c2)cc1 | 66.6% |
| Cc1ccc(OC(=O)c2cc3ccccc3o2)cc1 | 104% |
| Cc1ccc(-c2noc(CSc3nnc(-c4cccs4)n3C)n2)cc1 | 98.8% |
| COC(=O)COc1ccc2oc(=O)cc(C)c2c1 | 91.9% |
| Cc1ccc(C(CC(=O)O)Nc2nc(N3CCCCC3)nc(N3CCCCC3)n2)cc1 (stereo unspecified) | 108% |
| Cc1ccc(Cc2c(C)nc3nc(SCC(=O)NCCN4CCOCC4)nn3c2C)cc1 | 93.9% |
| O=C(Cc1cccc2ccccc12)Nc1ccc2oc(-c3ccccc3)nc2c1 | 59.7% |
| CC1(C)Cc2cccc(OCC(N)=O)c2O1 | 102% |
